pPAFAH FP inh – pPAFAH (human) enzyme inhibition. Q13093. recombinant pPAFAH, FP-rhodamine probe fluorescence polarization. inhibition, % at 3.39 µM. actives 1.5% (n = 330,000). AID 463082;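 active means inhibition above the mean inhibition across the screen plus 3 SD, cut at about 25% in these data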;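 further: inhibitors block binding of the rhodamine activity-based probe so polarization drops; 0% = enzyme with DMSO and 100% = wells lacking pPAFAH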
PAFAH1B2 inh – blocks human PAF acetylhydrolase 1b catalytic subunit 2. P68402. recombinant PAFAH1B2, FP-rhodamine activity probe, fluorescence polarization. inhibition, % at 3.39 µM. actives 1.2% (n = 340,000). AID 492953;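 active means inhibition above the mean of all tested compounds plus 3 SD, cut at about 24% in these data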;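 further: 0% = enzyme with DMSO and 100% = wells lacking PAFAH1B2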
Target sequence (P68402 whole entry, looked up): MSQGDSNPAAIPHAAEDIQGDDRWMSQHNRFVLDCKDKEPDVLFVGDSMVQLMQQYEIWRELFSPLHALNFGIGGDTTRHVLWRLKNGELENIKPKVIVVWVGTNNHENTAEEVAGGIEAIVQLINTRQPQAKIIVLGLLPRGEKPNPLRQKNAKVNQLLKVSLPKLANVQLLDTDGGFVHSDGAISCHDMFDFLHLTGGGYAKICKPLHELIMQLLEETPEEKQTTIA
PAFAH2 inh – PAFAH2 (human) inhibition; AID 492956; inhibition, % at 3.39 µM; actives 0.99% (n = 340,000); Q99487; recombinant PAFAH2, FP-rhodamine activity probe, fluorescence polarization;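 active means inhibition above the mean over all tested compounds plus 3 SD, cut at about 30% in these data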;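 further: inhibitors block probe labeling of enzyme so polarization drops; 0% = enzyme with DMSO and 100% = wells lacking PAFAH2 protein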
Rin1-Abl PPI inh – human Rin1-Abl interaction inhibition; actives 0.4% (n = 360,000); TR-FRET Rin1/Abl binding, biochemical; P00519+Q13671; inhibition, % at 7.35 µM; in the data active means inhibition above about 5%, passing the limit was not always enough
E coli Lon inh – inhibits E. coli Lon protease; actives 0.42% (n = 360,000); purified E. coli Lon protease, fluorescence polarization; inhibition, % at 7.94 µM; AID 602123; in the data active means inhibition above about 13%, passing the limit was not always enough;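 further: 0% = enzyme with probe and DMSO and 100% = no enzyme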
PAFAH1B3 FP inh – PAFAH1B3 (human) inhibition; AID 492972; recombinant PAFAH1B3, FP-rhodamine probe, fluorescence polarization; inhibition, % at 3.39 µM; actives 0.28% (n = 340,000);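 active means inhibition above the screen-wide average of all tested compounds plus 3 SD, cut at about 25% in these data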;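 further: 0% = enzyme with DMSO only and 100% = wells lacking PAFAH1B3 protein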
Target sequence (Q15102 whole entry, looked up): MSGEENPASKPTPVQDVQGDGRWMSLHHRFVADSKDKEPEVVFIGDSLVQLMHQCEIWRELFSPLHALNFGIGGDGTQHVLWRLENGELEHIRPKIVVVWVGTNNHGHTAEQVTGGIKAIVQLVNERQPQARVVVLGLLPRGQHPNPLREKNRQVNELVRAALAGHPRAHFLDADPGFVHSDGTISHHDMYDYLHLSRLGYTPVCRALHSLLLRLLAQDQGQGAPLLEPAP
Numbers without * were called inactive. Sampled rows, rich in hits. Any-hit rate of the full collection: about 3.1%.

What do the screens show for `CC(O)c1nc2ccccc2n1CCCc1ccccc1` (stereo unspecified)?
pPAFAH FP inh: 33.9*; PAFAH1B2 inh: 0.1; PAFAH2 inh: 1.5; Rin1-Abl PPI inh: 1.1; E coli Lon inh: -0.4; PAFAH1B3 FP inh: -7.9

What do the screens show for `CC(NC(=O)C(C)N1CCN(S(=O)(=O)c2ccccc2)CC1)c1ccccc1` (stereo unspecified)?
pPAFAH FP inh: -1.3; PAFAH1B2 inh: 3.9; PAFAH2 inh: 6.2; Rin1-Abl PPI inh: 3.3; E coli Lon inh: 0.5; PAFAH1B3 FP inh: -9.9

What do the screens show for `Cc1ccc(N2C(=O)/C(=C\c3ccco3)SC2=S)cc1`?
pPAFAH FP inh: 16.1; PAFAH1B2 inh: -0.2; PAFAH2 inh: 5.2; Rin1-Abl PPI inh: -2.6; E coli Lon inh: -0.7; PAFAH1B3 FP inh: 1.7

Results for O=C1C(=O)N(CCCc2ccccc2)c2ccccc21 ?
pPAFAH FP inh: 26.8*; PAFAH1B2 inh: 8.7; PAFAH2 inh: 1.8; Rin1-Abl PPI inh: -4.3; E coli Lon inh: -23.5; PAFAH1B3 FP inh: 0.6

How did CCCCN(C(=O)CSc1nnnn1C)C1CCS(=O)(=O)C1 (stereo unspecified) do in these assays?
pPAFAH FP inh: -1.1; PAFAH1B2 inh: 0.7; PAFAH2 inh: 1.1; Rin1-Abl PPI inh: 1.2; E coli Lon inh: -3.9; PAFAH1B3 FP inh: -1.3

What do the screens show for `CC(=O)N1c2ccc(S(=O)(=O)N(C)CC(=O)NC(C)c3ccccc3)cc2CC1C` (stereo unspecified)?
pPAFAH FP inh: 2.7; PAFAH1B2 inh: 4.7; PAFAH2 inh: 1.4; Rin1-Abl PPI inh: 0.6; E coli Lon inh: 10.8; PAFAH1B3 FP inh: 2.1

How did NC(=O)c1ccc(Oc2ccc(Cl)cc2)c([N+](=O)[O-])c1 do in these assays?
pPAFAH FP inh: 9.7; PAFAH1B2 inh: 12.7; PAFAH2 inh: 3.0; Rin1-Abl PPI inh: -0.4; E coli Lon inh: 0.5; PAFAH1B3 FP inh: -1.1

Results for CC(C)(C)c1cc(=O)[nH]c(SCc2ccccc2)n1 ?
pPAFAH FP inh: 30.8*; PAFAH1B2 inh: 21.1; PAFAH2 inh: 14.3; Rin1-Abl PPI inh: 1.2; E coli Lon inh: -1.6; PAFAH1B3 FP inh: 1.4

What do the screens show for `O=C(NCc1cccnc1)C(=O)NCC(c1ccco1)N1CCN(c2ccccc2F)CC1` (stereo unspecified)?
pPAFAH FP inh: -1.4; PAFAH1B2 inh: 3.3; PAFAH2 inh: 2.0; Rin1-Abl PPI inh: -2.1; E coli Lon inh: 1.2; PAFAH1B3 FP inh: -2.0

How did CCc1ccc(CNc2ccc(N3CCN(C(C)=O)CC3)cc2)cc1 do in these assays?
pPAFAH FP inh: 30.2*; PAFAH1B2 inh: -0.1; PAFAH2 inh: -7.9; Rin1-Abl PPI inh: 4.8; E coli Lon inh: 2.1; PAFAH1B3 FP inh: -2.1

Results for COc1ccc2oc(=O)c(-c3csc(Nc4ccc(O)cc4)n3)cc2c1 ?
pPAFAH FP inh: 29.1*; PAFAH1B2 inh: 8.2; PAFAH2 inh: -5.2; Rin1-Abl PPI inh: -4.1; E coli Lon inh: -9.0; PAFAH1B3 FP inh: 17.0

How did O=C1C(SCCO)=C(SCCO)C(=O)c2ccccc21 do in these assays?
pPAFAH FP inh: 3.8; PAFAH1B2 inh: 46.0*; PAFAH2 inh: 49.8*; Rin1-Abl PPI inh: -1.5; E coli Lon inh: 5.2; PAFAH1B3 FP inh: 46.5*

What do the screens show for `CC(C)(C)c1[nH]nc2c1C(Cc1ccccc1)C(C#N)=C(N)O2` (stereo unspecified)?
pPAFAH FP inh: -1.3; PAFAH1B2 inh: 39.6*; PAFAH2 inh: 1.1; Rin1-Abl PPI inh: 0.1; E coli Lon inh: -12.2; PAFAH1B3 FP inh: 4.3

Results for CC(=O)Nc1ccc(C(=O)OCc2ccc(Cl)cc2)cc1 ?
pPAFAH FP inh: -0.6; PAFAH1B2 inh: 23.4; PAFAH2 inh: 30.8*; Rin1-Abl PPI inh: -0.3; E coli Lon inh: 7.1; PAFAH1B3 FP inh: 2.5

How did CCOc1ccc(N2CC(C(=O)OCC(=O)NCc3ccccc3)CC2=O)cc1 (stereo unspecified) do in these assays?
pPAFAH FP inh: 26.8*; PAFAH1B2 inh: -2.8; PAFAH2 inh: -2.5; Rin1-Abl PPI inh: -0.6; E coli Lon inh: 2.6; PAFAH1B3 FP inh: -5.3

Results for CCC(CO)Nc1nc2ccc(Cl)cc2c2ccccc12 (stereo unspecified) ?
pPAFAH FP inh: 27.3*; PAFAH1B2 inh: 0.6; PAFAH2 inh: 13.1; Rin1-Abl PPI inh: 2.4; E coli Lon inh: -2.7; PAFAH1B3 FP inh: 6.3

Results for CC1CCC(CC(=O)O)(C(=O)O)CC1 (stereo unspecified) ?
PAFAH1B2 inh: 6.3; PAFAH2 inh: -0.6; Rin1-Abl PPI inh: 3.2; E coli Lon inh: -4.2; PAFAH1B3 FP inh: -6.5

What do the screens show for `O=c1c2c3c(sc2nc2n1N=C(c1cccs1)CS2)CCCC3`?
pPAFAH FP inh: -10.2; PAFAH1B2 inh: -5.5; PAFAH2 inh: 4.6; Rin1-Abl PPI inh: 1.3; E coli Lon inh: -2.5; PAFAH1B3 FP inh: 9.2

Assay outcomes as filed in PubChem BioAssay.
